# In the supplement of paper PMC3334620:
# Whole data set: some 33,000 sequences, median “E-score (-0.5 to 0.5)” near -0.015, cut for the highest 2% near 0.3. The full list was thinned out, with the highest values kept by preference.
# Biological target: T1, Abf1 (UniProt P14164)
# T1 sequence: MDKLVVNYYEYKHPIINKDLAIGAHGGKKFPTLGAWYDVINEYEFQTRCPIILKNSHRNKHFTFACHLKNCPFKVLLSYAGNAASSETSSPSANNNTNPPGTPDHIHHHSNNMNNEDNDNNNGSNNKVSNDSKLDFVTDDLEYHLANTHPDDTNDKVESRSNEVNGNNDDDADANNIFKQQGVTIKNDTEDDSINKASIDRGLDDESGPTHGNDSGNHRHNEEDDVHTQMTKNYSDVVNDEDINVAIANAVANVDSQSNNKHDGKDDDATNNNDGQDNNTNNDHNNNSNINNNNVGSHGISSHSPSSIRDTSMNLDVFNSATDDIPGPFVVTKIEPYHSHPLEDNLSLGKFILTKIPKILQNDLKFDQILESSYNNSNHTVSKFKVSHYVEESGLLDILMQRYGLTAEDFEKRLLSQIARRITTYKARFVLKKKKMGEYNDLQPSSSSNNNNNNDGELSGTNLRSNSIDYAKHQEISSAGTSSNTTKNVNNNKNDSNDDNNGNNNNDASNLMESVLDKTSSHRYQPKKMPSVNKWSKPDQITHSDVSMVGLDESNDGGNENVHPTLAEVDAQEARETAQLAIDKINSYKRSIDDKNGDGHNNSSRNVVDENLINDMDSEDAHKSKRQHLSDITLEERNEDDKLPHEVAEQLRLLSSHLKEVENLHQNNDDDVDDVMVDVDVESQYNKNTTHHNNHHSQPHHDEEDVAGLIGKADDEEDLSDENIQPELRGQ
# Test: PBM E-score (8-mer binding enrichment) (E-score (-0.5 to 0.5)); higher = stronger / more preferred TF binding
# Settings: protein concentration: 200 nM; construct: GST-full length
# Outline: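 Each ungapped eight-base word and its reverse complement, pooled, received an E-score from the Universal PBM Analysis Suite. Underlying scans, normalised with masliner, recorded fluorescent anti-GST bound to GST-tagged yeast transcription factors. These were applied at about 100-200 nM to universal all-10-mer Agilent arrays double-stranded by primer extension.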
row,Sequence,PBM E-score
1,AATAAATG,0.149
2,GCCGTATA,0.379
3,GCGTCGAA,0.0222
4,ATGATTTA,0.296
5,GGACGGTA,0.134
6,CTGTGATA,0.201
7,GGACGACC,0.0608
8,ATTATCAA,0.193
9,ACGAAACT,0.336
10,ACTGGTAC,-0.0194
11,CATGATAG,0.0986
12,AAGAGAGT,-0.24
13,ACGGCTAC,0.0914
14,ACTTACGC,-0.0756
15,GCAGAACA,-0.122
16,AAACTCCT,-0.13
17,ATGACACC,0.187
18,ACGATAGG,0.233
19,CGTATGAG,0.189
20,TATACGGA,0.164
21,CATGATGG,-0.191
22,CGTACATC,0.134
23,GACGAAGA,0.253
24,AGCACACC,-0.13
25,TCTTCTCA,0.0808
26,ACCGCTCA,0.0985

row,Sequence,PBM E-score
1,CGTGCGAG,0.137
2,TGTACAAA,0.0674
3,GGACGTGA,0.0158
4,CCTACGCC,-0.0667
5,AGTGAAGA,0.129
6,ATGACAAG,0.282
7,AGGCACGG,0.062
8,CTGCCATA,-0.0819
9,CTTCGTGA,0.317
10,ATCACGGC,0.35
11,GGGACAAC,-0.0272
12,TAGCCGGA,-0.117
13,CATTGTGC,-0.115
14,AATTCTGT,-0.144
15,AAGTGAAT,0.16
16,GCGATAAC,0.158
17,ACGAAACC,0.196
18,CGAGGTTA,-0.00406
19,ATACGGCG,0.384
20,TGATGACA,0.376
21,CCACCGTA,0.341
22,GTATAATA,0.299
23,ATATCACA,0.282
24,GGTGACAC,0.238
25,GATCACAC,0.118
26,AGTATTTA,0.152

row,Sequence,PBM E-score
1,CACAAAAG,-0.0552
2,TACGAACA,0.351
3,ACACGATC,0.25
4,ACAACTTA,0.0805
5,ATTACGTA,0.372
6,ACGTTTAA,0.245
7,ATCGTCGG,0.218
8,AAACTCGC,-0.0402
9,GGGTTTGA,0.121
10,TCGCACAA,0.167
11,TCGTGTAA,0.343
12,ACTGAAGT,-0.0998
13,AACACTCC,-0.121
14,CACGGCGC,0.139
15,AACGAAAA,0.103
16,AGTCGAAT,-0.178
17,GCGAAGAA,0.148
18,TAATGAAA,0.12
19,GACGATAA,0.363
20,CATCATGG,0.101
21,AGTACGAG,0.00494
22,ATAATCAG,0.0922
23,AGGGTGAA,-0.209
24,AGACGGCC,-0.0278
25,AGGTTGAA,0.0563
26,ATAATGAC,0.258

row,Sequence,PBM E-score
1,ATGATGAA,0.306
2,AGGCGGAT,-0.0114
3,ACGGCGCG,0.324
4,CAGTGACG,0.239
5,CACGATTA,0.247
6,CACGCTCC,-0.00778
7,ACCTGCGT,-0.045
8,AGACATAA,-0.0415
9,GTCACGAC,0.261
10,ACGATAAA,0.352
11,GCCACTTA,-0.0218
12,ATATAAAG,0.146
13,AAAGGCAG,0.17
14,AATGACAA,0.397
15,GAGTTGTA,0.0502
16,ATGCCACC,-0.148
17,AAGCTAAC,0.0254
18,CGGCGTTC,-0.0709
19,GCCGAAAC,-0.0478
20,CGGAAAGA,-0.131
21,ATTAGTGC,0.148
22,GACGGCTA,0.0813
23,TGATGTAA,0.145
24,TGGGACAA,0.0227
25,CTCGTATA,0.241
26,ATCGGGTC,-0.0582

row,Sequence,PBM E-score
1,CCGTGTGA,0.301
2,ACTGGTAT,0.0243
3,AATGATCT,0.324
4,ACCACTCG,0.187
5,TCGAGCAA,0.1
6,AGGATTGG,-0.0614
7,AATTGAAA,0.116
8,CACGTCAC,0.368
9,CAGTAGGA,-0.109
10,CTCATCAA,0.192
11,AACACTCG,-0.00319
12,TAGAGTGA,0.248
13,ACACTGGG,-0.134
14,ATGACGAA,0.319
15,TCAACGCA,-0.00848
16,CGTATTTA,0.335
17,CCTACGTA,-0.0223
18,AACAGTAT,0.0291
19,AAGATGAC,0.313
20,CTGCACGC,-0.24
21,GCAGACCC,-0.286
22,TCCGTGCA,0.312
23,GTCATTAA,0.385
24,CCGGGTGA,0.12
25,CCGCCATC,-0.26
26,ACGTATCG,0.212

row,Sequence,PBM E-score
1,CGCTCACA,-0.0723
2,CCGTGTAA,0.217
3,ATGTCGGG,0.0062
4,TAATGAGA,0.0631
5,GGTAGCTA,-0.16
6,AAAAACGT,0.0618
7,GCACGTCA,0.0421
8,ACTGGTCT,-0.176
9,ACGACTAG,0.0858
10,GAGTAAAC,-0.0509
11,ACATTAGA,0.0369
12,AACACTAG,0.151
13,CTATACGA,0.327
14,CACCGTAG,0.0588
15,CGACGAGA,0.13
16,GTACGGCA,0.222
17,GGAGGAAA,-0.252
18,CTATCACA,0.199
19,GAGTGACC,0.207
20,AACGACGG,0.249
21,GTATAAAA,0.356
22,GCGACGAA,0.313
23,TAAGATGA,0.182
24,GCCGTCAC,0.0578
25,AATTTCGA,0.00012
26,TCGTCGCA,0.322

row,Sequence,PBM E-score
1,CAGTGAGA,0.0837
2,AGATATCA,0.3
3,GAACAATC,0.0605
4,ACGATAAT,0.303
5,AGTAACGG,0.0792
6,ACGACCAC,0.131
7,GATCCTAA,0.0497
8,ATACCGAA,0.189
9,CCGCGACC,-0.0179
10,GCTCGTAA,0.118
11,AAAGCCTT,-0.219
12,ATACGTGG,0.155
13,GTACGAAC,0.418
14,AATAGTGC,0.0751
15,CAGCCGTA,0.192
16,CCCGGAAC,-0.125
17,GTGTGACA,0.116
18,GCACGAGA,0.178
19,CCGCAGTC,-0.165
20,CGACAAAC,0.167
21,ATCGTGCG,0.366
22,ACGGGTCC,0.142
23,GGTCGTGA,0.195
24,ATTATACG,0.331
25,TATGATCA,0.309
26,AATCACCC,0.195

row,Sequence,PBM E-score
1,GTCGTACA,0.383
2,AACGGGGC,-0.0372
3,ATGATAAC,0.339
4,CGTTCGAA,0.311
5,AGTTAACT,-0.0757
6,CATTTGAG,0.0534
7,AATCACTG,0.204
8,AACTATAT,0.205
9,AGCGATAC,0.202
10,CCCATTTC,-0.182
11,GGGCAGCA,-0.256
12,CAGGCTGA,-0.188
13,ACGATACT,0.285
14,CAGCAAGG,-0.192
15,ATATCGCG,0.382
16,GCACGCAC,0.0219
17,GAGATAAC,0.138
18,CTGAATCA,-0.0743
19,AGGCCGTG,0.092
20,ATAAATAT,0.316
21,ATACGACC,0.239
22,ACGACAAC,0.265
23,AGTGACAC,0.382
